# Changes are numbered by the printed parent chain; changes in the protein carry UniProt numbers. In all, about 16,000 sequences were measured (“ka relative to ugcaugu”: median about 0.0091, highest 2% from about 0.032 on). Shown is part of a subset that was picked to be rich in the highest values.
# B1: CGCAUAC (DNA:RNA)
# RNA: GGGAGACCGGAAUUCAGAUUGUCCCGCAUACUUAAAUCCCGUCGUAGCCACCA
# DNA 1: CAATCTGAATTCCGGTCTCCC
# DNA 2: TGGTGGCTACGACGGGATT
# B2: AUGCGCC (DNA:RNA)
# RNA: B1 RNA with C25A, G26U, C27G, A28C, U29G, A30C
# DNA 1: CAATCTGAATTCCGGTCTCCC
# DNA 2: TGGTGGCTACGACGGGATT
# B3: AACACCC (DNA:RNA)
# RNA: B1 RNA with C25A, G26A, U29C, A30C
# DNA 1: CAATCTGAATTCCGGTCTCCC
# DNA 2: TGGTGGCTACGACGGGATT
# B4: AAUUUUC (DNA:RNA)
# RNA: B1 RNA with C25A, G26A, C27U, A28U, A30U
# DNA 1: CAATCTGAATTCCGGTCTCCC
# DNA 2: TGGTGGCTACGACGGGATT
# B5: ACAGCCG (DNA:RNA)
# RNA: GGGAGACCGGAAUUCAGAUUGUCCACAGCCGUUAAAUCCCGUCGUAGCCACCA
# DNA 1: CAATCTGAATTCCGGTCTCCC
# DNA 2: TGGTGGCTACGACGGGATT
# B6: UGGGCCC (DNA:RNA)
# RNA: B5 RNA with A25U, C26G, A27G, G31C
# DNA 1: CAATCTGAATTCCGGTCTCCC
# DNA 2: TGGTGGCTACGACGGGATT
# B7: UGGGGCC (DNA:RNA)
# RNA: B5 RNA with A25U, C26G, A27G, C29G, G31C
# DNA 1: CAATCTGAATTCCGGTCTCCC
# DNA 2: TGGTGGCTACGACGGGATT
# B8: UGGCCGU (DNA:RNA)
# RNA: B5 RNA with A25U, C26G, A27G, G28C, C30G, G31U
# DNA 1: CAATCTGAATTCCGGTCTCCC
# DNA 2: TGGTGGCTACGACGGGATT
# B9: UGGGCCG (DNA:RNA)
# RNA: B5 RNA with A25U, C26G, A27G
# DNA 1: CAATCTGAATTCCGGTCTCCC
# DNA 2: TGGTGGCTACGACGGGATT
# B10: CUGGGCC (DNA:RNA)
# RNA: B5 RNA with A25C, C26U, A27G, C29G, G31C
# DNA 1: CAATCTGAATTCCGGTCTCCC
# DNA 2: TGGTGGCTACGACGGGATT
# B11: UGGGCCU (DNA:RNA)
# RNA: B5 RNA with A25U, C26G, A27G, G31U
# DNA 1: CAATCTGAATTCCGGTCTCCC
# DNA 2: TGGTGGCTACGACGGGATT
# B12: GACUUCU (DNA:RNA)
# RNA: B1 RNA with C25G, G26A, A28U, A30C, C31U
# DNA 1: CAATCTGAATTCCGGTCTCCC
# DNA 2: TGGTGGCTACGACGGGATT
# B13: UCCAGUC (DNA:RNA)
# RNA: B1 RNA with C25U, G26C, U29G, A30U
# DNA 1: CAATCTGAATTCCGGTCTCCC
# DNA 2: TGGTGGCTACGACGGGATT
# B14: CGGCAUG (DNA:RNA)
# RNA: B1 RNA with C27G, A28C, U29A, A30U, C31G
# DNA 1: CAATCTGAATTCCGGTCTCCC
# DNA 2: TGGTGGCTACGACGGGATT
# B15: AGGCAUC (DNA:RNA)
# RNA: B1 RNA with C25A, C27G, A28C, U29A, A30U
# DNA 1: CAATCTGAATTCCGGTCTCCC
# DNA 2: TGGTGGCTACGACGGGATT
# B16: AGGCAUA (DNA:RNA)
# RNA: B5 RNA with C26G, A27G, G28C, C29A, C30U, G31A
# DNA 1: CAATCTGAATTCCGGTCTCCC
# DNA 2: TGGTGGCTACGACGGGATT
# B17: ACCGGCA (DNA:RNA)
# RNA: B5 RNA with A27C, C29G, G31A
# DNA 1: CAATCTGAATTCCGGTCTCCC
# DNA 2: TGGTGGCTACGACGGGATT
# B18: GGCAUUG (DNA:RNA)
# RNA: B1 RNA with C25G, A30U, C31G
# DNA 1: CAATCTGAATTCCGGTCTCCC
# DNA 2: TGGTGGCTACGACGGGATT
# B19: AUGUCGU (DNA:RNA)
# RNA: B5 RNA with C26U, A27G, G28U, C30G, G31U
# DNA 1: CAATCTGAATTCCGGTCTCCC
# DNA 2: TGGTGGCTACGACGGGATT
# B20: GUCAUGU (DNA:RNA)
# RNA: B1 RNA with C25G, G26U, A30G, C31U
# DNA 1: CAATCTGAATTCCGGTCTCCC
# DNA 2: TGGTGGCTACGACGGGATT
# B21: GGCAUGU (DNA:RNA)
# RNA: B1 RNA with C25G, A30G, C31U
# DNA 1: CAATCTGAATTCCGGTCTCCC
# DNA 2: TGGTGGCTACGACGGGATT
# B22: UGGCAUC (DNA:RNA)
# RNA: B1 RNA with C25U, C27G, A28C, U29A, A30U
# DNA 1: CAATCTGAATTCCGGTCTCCC
# DNA 2: TGGTGGCTACGACGGGATT
# B23: UGGCAUA (DNA:RNA)
# RNA: B1 RNA with C25U, C27G, A28C, U29A, A30U, C31A
# DNA 1: CAATCTGAATTCCGGTCTCCC
# DNA 2: TGGTGGCTACGACGGGATT
# B24: AGGCAUG (DNA:RNA)
# RNA: B5 RNA with C26G, A27G, G28C, C29A, C30U
# DNA 1: CAATCTGAATTCCGGTCTCCC
# DNA 2: TGGTGGCTACGACGGGATT
# B25: UGGCAUG (DNA:RNA)
# RNA: B5 RNA with A25U, C26G, A27G, G28C, C29A, C30U
# DNA 1: CAATCTGAATTCCGGTCTCCC
# DNA 2: TGGTGGCTACGACGGGATT
# Target: T1, RBFOX1 RRM (Homo sapiens, UniProt Q9NWB1 109-208)
# T1 sequence: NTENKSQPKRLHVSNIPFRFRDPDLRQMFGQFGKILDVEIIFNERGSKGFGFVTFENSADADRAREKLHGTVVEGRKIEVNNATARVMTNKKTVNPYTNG
# Assay: EMSA; HiTS-Eq, 1 nM pool, 10 min; buffer printed only for the single-RNA assays: 10 mM Tris pH 7.5, 150 mM NaCl, 3.4 mM EDTA, 0.001% NP-40, 30 C
# Conditions: tags: His6 N-terminal (pET28a); label: 5' 32P
# In short: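 Purified RbFox RRM (wild type or mutant) was equilibrated for 10 min in 50 µL with 1 nM of a 5′-radiolabelled pool of RNA with 7 randomized nucleotides, its flanks annealed to DNA oligonucleotides, across increasing protein concentrations. Free RNA was separated by 8% native PAGE, excised, reverse-transcribed, PCR-barcoded and sequenced on an Illumina HiSeq 2500. Relative association constants came from read-count changes of each variant against the control reaction, normalised to the cognate motif.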
row,Binder,binding signal
1,B1,0.0068 KA relative to UGCAUGU
2,B2,0.0101 KA relative to UGCAUGU
3,B3,0.000265 KA relative to UGCAUGU
4,B4,0.00788 KA relative to UGCAUGU
5,B5,0.00101 KA relative to UGCAUGU
6,B6,0.0266 KA relative to UGCAUGU
7,B7,0.0345 KA relative to UGCAUGU
8,B8,0.023 KA relative to UGCAUGU
9,B9,0.0335 KA relative to UGCAUGU
10,B10,0.0274 KA relative to UGCAUGU
11,B11,0.0237 KA relative to UGCAUGU
12,B12,0.0118 KA relative to UGCAUGU
13,B13,0.00851 KA relative to UGCAUGU
14,B14,0.573 KA relative to UGCAUGU
15,B15,0.0123 KA relative to UGCAUGU
16,B16,0.00927 KA relative to UGCAUGU
17,B17,0.00809 KA relative to UGCAUGU
18,B18,0.0108 KA relative to UGCAUGU
19,B19,0.0142 KA relative to UGCAUGU
20,B20,0.0129 KA relative to UGCAUGU
21,B21,0.426 KA relative to UGCAUGU
22,B22,0.0211 KA relative to UGCAUGU
23,B23,0.0137 KA relative to UGCAUGU
24,B24,0.662 KA relative to UGCAUGU
25,B25,0.696 KA relative to UGCAUGU
